Screening results from PubChem BioAssay.
Most compounds without a hit are left out; they make up all but 8% or so of the library.
HCV inh: qHTS Assay for Inhibitors of Hepatitis C Virus (HCV); Huh7.5.1 HCVcc-Cre infection, luciferase reporter, 44 h; Potency, µM (doses to about 41.8 µM), without a hit: at the highest dose activity change, negative = inhibition, usual class: inhibitors; hit rate 3.4% among 340,000; AID 651820, 2012; active means well fitted inhibition curve with a large enough effect; inconclusive means small, poorly fitted or top-dose-only effect, or another doubt; inactive means no such curve, though single readings can be large or run the other way; further: potency means the concentration at half of the fitted maximal effect; on the % scale 0 is the no-effect control and ±100 the full control effect
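Whole-lifecycle infectious HCVcc-Cre system; cells 1,000/well, compound then virus (~0.5 moi) added 4 h after plating, 44 h culture. Luciferase read 15 sec following 15 min substrate incubation, room temp.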
FMDV inh: High Throughput Screening for Foot and Mouth Disease Virus Antivirals | FMDV antiviral cell-based qHTS | Potency, µM (doses to about 57.9 µM), without a hit: at the highest dose activity change, negative = inhibition, hits mostly inhibitors | hit rate 1.2% among 410,000 | AID 1159524, 2015; calls by dose curve; tested in HEK293T cells; further: read-out not given here; potency means the concentration at half of the fitted maximal effect; on the % scale 0 is the no-effect control and ±100 the full control effect; nearly all actives have a fitted effect of over 45% in size
MARV entry inh: qHTS for inhibitors of binding or entry into cells for Marburg Virus; Marburg virus pseudotyped entry inhibition, cell reporter; Potency, µM (top dose mostly 37.8 µM), inactives show at the top dose activity change, negative = inhibition, hits mostly inhibitors; hit rate 1.8% among 300,000; calls by dose curve; tested in HEK293 cells; further: potency means the concentration at half of the fitted maximal effect; on the % scale 0 is the no-effect control and ±100 the full control effect
SARS PLpro yeast: qHTS of Yeast-based Assay for SARS-CoV PLP. S. cerevisiae expressing SARS-CoV PLpro, growth rescue. Potency, µM (titrated, usually from 32.9 µM), for the others: top-dose activity, positive = growth rescue, actives largely listed as activators. hit rate 0.19% among 330,000. AID 485353, 2010; calls by dose curve; further: potency means the concentration at half of the fitted maximal effect; 0% is about no effect; nearly all actives have a fitted effect of over 55% in size
Lassa entry inh: qHTS for Inhibitors of binding or entry into cells for Lassa Virus; Lassa virus pseudotype entry inhibition, cell reporter; hit rate 1.2% among 300,000; Potency, µM (titrated, usually from 37.9 µM), for inactives: top-dose activity change, negative = inhibition, hits mostly inhibitors; calls by dose curve; tested in HEK293 cells; further: potency means the concentration at half of the fitted maximal effect; on the % scale 0 is the no-effect control and ±100 the full control effect; nearly all actives have a fitted effect of over 50% in size
HCMV inh: qHTS Assay for inhibitors of the human cytomegalovirus (HCMV). activity change, negative = inhibition, % at 57.5 µM. HFF cells, HCMV-luciferase reporter, 72 h; hits give low values. hit rate 4.5% among 410,000; in the data active means activity change below about -60%; inconclusive means no clear call, values can overlap the other calls; inactive means above about -39%; further: on the % scale 0 is the no-effect control and ±100 the full control effect
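Screen run at 2 compound doses on HFFs infected with reporter HCMV, MOI 1 PFU/cell. Luciferase activity from cell lysates at 72 h post infection gave inhibition relative to buffer-only and Salinomycin wells.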
Numbers without * were called inactive; ? = inconclusive; / = no result given; ! = not active in a repeat; [ ] = another dose, or the depositor's remark.

SMILES	HCV inh	FMDV inh	MARV entry inh	SARS PLpro yeast	Lassa entry inh	HCMV inh
CCOC(=O)c1cc(-c2cccs2)nc2c1c(C)nn2-c1ccccn1	10µM*	-14%	?	1%	-14%	-86*
COc1ccc(NC(C)=O)cc1S(=O)(=O)N(C)Cc1c(C)nn(-c2ccccc2)c1C	-22%	-8%	/	0%	/	50
COc1ccc2[nH]c3c(c2c1)CCN1C(=O)C(CC(=O)NCCc2ccccn2)C[C@H](C(=O)N2CCCCC2)[C@@]31CCc1ccccc1 (stereo partly specified)	7.9µM*	7%	-3%	-2%	/	-7
O=C(CSc1ccsc1[N+](=O)[O-])N1CCN(c2ccccn2)CC1	-25%	-6%	?	-1%	-3%	-68*
COc1ccc(C2c3[nH]c4ccccc4c3CCN2CCCn2cccn2)c(C)c1C (stereo unspecified)	?	?	?	-1%	-21%	9
O=[N+]([O-])c1ccc(NN=Cc2cc(Br)ccc2O)nc1	?	7%	?	/	?	-100*
CCN1CCN(c2cc(C)c3cc(NC(=O)c4cccc(C(F)(F)F)c4)ccc3n2)CC1	/	-19%	?	/	1%[46.1 µM]	-30
c1ccc(Cn2c(-c3ccccc3)c[n+]3c2SCCC3)cc1	2.5µM*	-13%	?	0%	?	?
COc1ccccc1CNC(=O)c1cc2c(-c3ccc(Cl)cc3)nn(C)c2s1	/	-22%	-1%[46.1 µM]	/	-2%[46.1 µM]	63
CCC(=O)Nc1nnc(S(=O)(=O)N(CC)c2ccc(Cl)cc2)s1	8%	3%	/	0%	/	-67*
CN(CC1CCCO1)S(=O)(=O)c1ccc(C(=O)Nc2ccc3c(c2)OCO3)cc1 (stereo unspecified)	-13%	8%	4%[46.1 µM]	-2%	-19%[46.1 µM]	-7
CCN(c1cccc(C)c1)S(=O)(=O)c1nnc(NC(=O)c2cccs2)s1	/	37%	/	/	10µM*	12
O=C(CNC(=O)c1sc2ccccc2c1Cl)NCc1cccc(C(F)(F)F)c1	6%	9%	?	-6%	-32%[46.1 µM]	-5
COc1cccc(Cn2c(SCC(=O)N(C)c3ccccc3)nc3ccccc32)c1	/	?	/	/	?	-60*
O=C1C(=O)N(CCN2CCOCC2)C(c2ccncc2)/C1=C(/O)c1ccc2c(c1)OCO2 (stereo unspecified)	1%	10%	3%	12%	22%	12
CSc1ccccc1C(=O)NCC1Cc2cc(F)cc(-c3cnccn3)c2O1 (stereo unspecified)	/	-9%	/	/	/	/
COc1ccc(-c2cc(C(=O)N3CCOCC3)no2)cc1	-8%	-35%	?	-4%	?	9
Oc1ccc(/C(Cc2ccc3ccccc3n2)=N\Nc2ccccc2)c(O)c1	?	13%	?	0%	?	58
CC(NC(=O)N1CCOCC1)c1ccccc1 (stereo unspecified)	12%	2%	/	2%	/	30
COc1ccc(CNc2ncnc3cc(OC)c(OC)cc23)cc1	?	-25%	?	3%	-1%	1
Cc1nc([N+](=O)[O-])c(Br)n1CC(=O)c1ccc2ccccc2c1	10µM*	22µM*	18µM*	-32%	?	70
CN1Cc2c(N3CCOCC3)nc3sc(C(=O)c4ccc(Br)cc4)c(N)c3c2CC1(C)C	-86%	-1%	?	-3%	?	-95*
O=C(N/N=C/c1ccc(Cl)cc1Cl)C(=O)NC1CC1	-1%	11%	-16%[46.1 µM]	-1%	28%[46.1 µM]	10
O=C(C1COc2ccccc2O1)N1CCN(c2ccc(F)cc2)CC1 (stereo unspecified)	5%	/	13%	-9%	?	6
CCC1(C2CCN(C(=O)c3ccc4ccccc4c3)CC2)NC(=O)N(CCc2scnc2C)C1=O (stereo unspecified)	/	7%	/	/	/	/
SMILES	HCV inh	FMDV inh	MARV entry inh	SARS PLpro yeast	Lassa entry inh	HCMV inh
COc1ccnc(Oc2ccccc2)c1C(=O)N/C=N/OCc1ccccc1	-4%	-17%	?	1%	-8%[46.1 µM]	-17
COc1ccc(C(C[N+](=O)[O-])C2(c3ccc(OC)c(OC)c3)C(=O)c3ccccc3C2=O)cc1 (stereo unspecified)	?	-87%	11µM*	-87%	16µM*	/
COc1ccc(CCN2CN(S(=O)(=O)c3ccccc3)c3nc4ccccc4nc32)cc1OC	?	-11%	-26%	-9%	-4%	-66*
Cc1ccc(C)c(NC(=S)NC(NC(=O)/C=C/c2ccccc2)C(Cl)(Cl)Cl)c1 (stereo unspecified)	?	-23%	?	-18%	7.3µM*	?
COc1ccc(N2CCN(c3cc(C)c4cccc(C)c4n3)CC2)cc1	-6%	-9%	?	-2%	?	-74*
CCOc1ccc(S(=O)(=O)N2CCC(C(=O)NCCc3ccccc3)CC2)cc1	2%	-2%	/	-9%	/	0
COc1ccccc1CNS(=O)(=O)c1ccc2c(c1)CC(C)N2C(=O)C1CC1 (stereo unspecified)	?	-9%	/	4%	/	?
Cc1ccc(NC(=O)N2CCC(CN3CCCC3)CC2)c(C)c1	/	-5%	/	/	13%[46.1 µM]	-38
CCCCNCC(=O)Nc1ccc(NC(=O)CNCCCC)cc1	?	-13%	10µM*	6%	-17%	-4
N=C(CC(O)COc1ccccc1-c1ccccc1)N1CCCCC1 (stereo unspecified)	/	-17%	/	/	/	/
CC1C/C(=C\c2cccnc2)C(=O)/C(=C/c2cccnc2)C1 (stereo unspecified)	?	3.5µM*	2.1µM*	-82%	2.9µM*	-101*
O=C(COc1ccccc1)Nc1nc2c(s1)CCCC2	-24%	44%	6.3µM*	-2%	?	15
COc1ccc(CNc2nc(-c3ccco3)nn2C(=O)CC(C)C)cc1	/	11%	?	/	?	72
CCN1C(N(C)CCc2c[nH]c3ccccc23)=N[C@@H](c2cccc(C(F)(F)F)c2)C(C(=O)OC)=C1C	25µM*	-29%	/	5%	/	/
CC1CCN(CC(=O)c2ccc3c(c2)OCCO3)CC1	3%	-40%	6%	-5%	-21%	-61*
O=C(CC(C(=O)O)C1CCCO1)NCc1ccccc1 (stereo unspecified)	5%	-9%	16%	1%	-1%	-101*
O=C(CSc1ccc(Cl)cc1)Nc1cc(-c2nc3ncccc3o2)ccc1Cl	13%	/	/	-1%	/	20
CN1CCN(c2ccc(NC(=O)c3ccc([N+](=O)[O-])o3)cc2Cl)CC1	22µM*	0%	11µM*	-1%	?	-101*
Cc1ccc(/C=C/C(=O)NCc2cccs2)c(C)c1	6%	14%	?	-2%	?	95
C=CCNc1nc(-c2ccc(Cl)cc2)cs1	?	13%	-9%	3%	11%	13
